Test results as given in PubChem BioAssay AID598 (SRMLSC, 2007).
Out of some 85,000 compounds screened, about 5,100 (6%) were called active. Many of the other results were omitted from the sample, so actives are more common in it than they were. A number with no mark means an inactive call.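 The calls were made as follows: active = viability at or below 40%; inactive = viability above 40%.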

Test: proliferation blockers of H69AR lung cancer cells, primary screen, cell-based, human, 86K library (AID 598);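 also: multidrug resistant small cell line overexpressing MRP-1 efflux transporter; 100% = mean luminescence of untreated control wells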
Conditions: H69AR lung tumor viability, ATP luminescence, 72 h; at 10 µM; stronger effect = lower value

| SMILES | viability |
| --- | --- |
| CCOC(=O)N1CCN(C(=O)CN(C2CCCCC2)S(C)(=O)=O)CC1 | 84.9% |
| Cn1c(=O)c2cn(-c3cccc4ccccc34)cc2n(C)c1=O | 47.3% |
| CCOC(=O)c1sc(=S)n(-c2cccc(OC)c2)c1N | 97.3% |
| COC(=O)COc1ccc2oc(=O)cc(C)c2c1 | 91.9% |
| COc1ccc(OC)c(NC(=O)CN2CCN(C(=O)c3ccco3)CC2)c1 | 73.5% |
| COc1cc(C2CC(=O)c3cnc(NC(C)=O)nc3C2)cc(OC)c1OC (stereo unspecified) | 74% |
| O=C(Nc1cc(N2CCOCC2)ncn1)NC1(C(F)(F)F)Oc2ccc(Cl)cc2O1 (stereo unspecified) | 29.6% (active) |
| C=CCn1c(SCc2c(C(=O)OC)sc(N)c2C(=O)OC)nnc1-c1ccc(Cl)cc1 | 45.2% |
| CCOc1cc(C(=O)Nc2c(C)ccc3nsnc23)cc(OCC)c1OCC | 78.3% |
| Oc1c(CN2CCN(c3ccc(F)cc3)CC2)cc(Cl)c2cccnc12 | 5.07% (active) |
| CCCn1c(SCC(=O)Nc2cccc(C(=O)OCC)c2)nnc1-c1ccoc1C | 78.9% |
| C=CCN(C(=O)Nc1ccc2oc(C)nc2c1)c1ccccc1 | 78.7% |
| CCC(=O)Nc1nc2ccccc2n1Cc1ccccc1C | 65.7% |
| O=C(Cn1cnc2ccccc2c1=O)NCC1COc2ccccc2O1 (stereo unspecified) | 104% |
| CCOC(=O)Cc1csc(NC(=O)CSc2nnc(-c3cccnc3)n2Cc2ccco2)n1 | 100% |
| O=C(Nc1cc2ccccc2oc1=O)C1CCCCC1 | 98.1% |
| Cc1cc(C)c2c(n1)nn1c(N3CCN(c4cccc(Cl)c4)CC3)cc(C)nc21 | 17.6% (active) |
| COc1ccc(CC(=O)Nc2ccc(-c3nnc(-c4ccc(C)cc4)o3)cc2)cc1 | 2.28% (active) |
| COC(=O)c1sccc1-n1cccc1C(=O)C(=O)N1CCCCC1 | 95.1% |
| CCOC(=O)c1cc2ccccc2nc1C | 101% |
| O=C(Nc1nnc(SCc2ccccc2)s1)c1ccco1 | 96% |
| O=C1CCCCC(=O)c2ccccc2N1 | 102% |
| Cn1c(-c2sc3cc(C(F)(F)F)cnc3c2-c2ccccc2)n[nH]c1=S | 92.5% |
| Cc1ccccc1-n1c(SCC(=O)NCc2cccs2)nnc1-c1ccncc1 | 89.8% |
| CC(OC(=O)CN1C(=O)C2CCCCC2C1=O)C(=O)Nc1ncc(Cl)cc1Cl (stereo unspecified) | 101% |
| Cn1c(=O)c2c(nc(N3CCCCCC3)n2CC(O)COc2ccc(Cl)cc2)n(C)c1=O (stereo unspecified) | 28.2% (active) |
